# Measured values as given in PubChem BioAssay (NCI).
# About 79,000 compounds went through this panel and 15% of them were active in at least one assay; those are over-represented in the sample as a whole. Unmarked numbers belong to inactive results. Active and inactive are the calls of the source. Cut-off read from the data, not from the text of the source: active = growth inhibition above about 70%; inactive = the rest. Residues, ends and D or L forms follow the SMILES beside them. *: point of attachment. CH2Cl = ClC*
# Assay: NCI Yeast Anticancer Drug Screen. Data for the rad50EPP+ strain (AID 151);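 note: 0% = growth of vehicle-treated control cultures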
# Conditions: S. cerevisiae rad50 mutant strain, active compounds read high
# Method: Growth inhibition of yeast strains with defined genetic alterations is measured as a screen for potential anti-cancer activity. Selected strains with alterations in DNA damage repair or cell cycle control were exposed to compounds and growth inhibition was measured relative to vehicle treated controls. The strain used in this assay is rad50EPP+
Structure (SMILES),growth inhibition (at 1.2 µM),growth inhibition (at 3.7 µM),growth inhibition (at 11.0 µM),growth inhibition (at 33.0 µM),growth inhibition (at 100.0 µM)
Cc1cccc(/C=N\NC(=S)N2CCCCC2)n1,-10%,-17%,86% (active),97% (active),97% (active)
COC(=O)c1ccc2c(c1)Cc1ccccc1-2,2%,10%,25%,39%,43%
CC(C)c1[nH]nc(C(N)=O)c1N=NN(C)C,-1%,15%,37%,73% (active),91% (active)
CC(=O)NC(CC(C)C)C(=O)NC(Cc1ccccc1)C(=O)CCl (stereo not drawn) (Ac-Leu-Phe-CH2Cl; configuration not given here),-3%,-4%,-1%,9%,52%
O=C(O)c1ccccc1.[Ag],94% (active),101% (active),99% (active),99% (active),98% (active)
CCOC(=O)c1csc(Br)n1,-2%,4%,-2%,0%,-4%
CCC(C)(c1ccc(O)c(C)c1)c1ccc(O)c(C)c1,-31%,-38%,-43%,-41%,12%
S=c1[nH]nc(-c2ccc(Cl)cc2)s1,-1%,-1%,-9%,31%,81% (active)
